# Assay results as given in article PMC5540273 (PLoS ONE, 2017).
# Tested on: TNK2
# Settings: concentration: 1 μM,replicates: in singlicate; n = 1
# 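Also: KINOMEscan kinase panel screen.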
row,SMILES,%Inh [%]
1,CN(c1cccc(CNc2nc(Nc3ccc4c(c3)CC(=O)N4)ncc2C(F)(F)F)c1)S(C)(=O)=O,67
2,CC(=O)Nc1ccc(-c2cc3ncnc(SCC(=O)O)c3s2)cc1,0
3,COc1cccc(OC)c1C(=O)Nc1cccc(-c2nn3ccccc3c2-c2ccnc(Nc3cccc(F)c3)n2)c1 [GSK361065],29
4,CC(C(=O)NC1CCN(c2ccnc(Nc3ccc(F)cc3)n2)C1)c1ccc(Cl)cc1 (stereo not shown) [GSK1379713],0
5,Cc1ccc(CC(=O)N2CCc3cc(-c4cn(C)c5ncnc(N)c45)ccc32)cc1 [GSK2634758],42
6,Cl.Nc1n[nH]c2cc(-c3ccccn3)ccc12 [GSK2189892],15
7,Cl.c1ccc(Oc2ccc(Nc3ccnc4cc(-c5ccc(CN6CCNCC6)o5)ccc34)cc2)nc1 [GW567142],38
8,c1ccc(Oc2ccc(Nc3ccnc4ccc(-c5ccccn5)cc34)cc2)cc1 [GW407034],23
9,COc1cccc(C2=C(Nc3cccc(Cl)c3)C(=O)NC2=O)c1 [SB-341556],15
10,C[C@@H](Oc1cc(-n2cnc3cc(-c4cnn(C)c4)ccc32)sc1C(N)=O)c1ccccc1Cl [GSK580432],64
11,O=C(Nc1n[nH]c2cc(-c3ccco3)ccc12)C1CC1 [SB-737447],0
12,COc1cc2nccc(Nc3ccc(Oc4ccccc4)cc3)c2cc1OC.Cl [GI261656],47
13,CN(c1ccccc1CNc1nc(Nc2ccc3c(c2)CC(=O)N3)ncc1C(F)(F)F)S(C)(=O)=O,53
14,N#Cc1cccc(C(=O)NC2CCN(c3ccnc(Nc4ccc(F)cc4)n3)C2)c1 (stereo not shown) [GSK1379708],4
15,COc1cccc(CNC(=O)NC2CCN(c3ccnc(Nc4cc(OC)c(OC)c(OC)c4)n3)C2)c1 (stereo not shown) [GSK1379765],8
16,Cc1ccc2c(-c3ccnc(Nc4ccc(C(F)(F)F)cc4)n3)cnn2n1 [GW819776],0
17,O=C(Nc1ccc(Oc2ccc3nc(NC(=O)C4CC4)cn3n2)c(F)c1)c1cccn(-c2ccccc2)c1=O,0
18,CS(=O)(=O)Nc1ccc(-c2ccnc3[nH]ccc23)cc1 [GSK993273],14
19,CNC(=O)c1ccccc1Nc1nc(Nc2cccc(CS(C)(=O)=O)c2)ncc1C.O=CO [GSK1520489],98.9

row,SMILES,%Inh [%]
1,O=C(Nc1cccc(C(F)(F)F)c1)c1cccc(Oc2ccc3nccn3n2)c1,0
2,COC(=O)Nc1nc2cc(Oc3ccc(NC(=O)Nc4cc(C(F)(F)F)ccc4Cl)cc3)ccc2[nH]1.Cl [GW697465],8
3,CC(C)c1nc(-c2cccc(NS(=O)(=O)c3ccccc3)c2)c(-c2ccnc(Nc3ccc4c(c3)CN(C)CC4)n2)s1 [GSK1649598],96.2
4,CC(=O)Nc1nc2cnc(Nc3cc(NC(=O)c4cccc(CC(C)(C)C#N)c4)ccc3C)nc2s1,0
5,CCn1c(-c2nonc2N)nc2cncc(CNC3CCNCC3)c21.Cl [SB-747651],8
6,CC(C)S(=O)(=O)N1CCN(Cc2ccc3c(c2)nc(NC(=O)c2ccsc2)n3C[C@H](O)c2ccccc2)CC1 [GW635815],19
7,COc1cc2ncn(-c3cc(OCC4CCCCC4)c(C(N)=O)s3)c2cc1OC [GSK204559],4
8,NC(=O)c1ccc(-c2cc3ncnc(SCC(=O)O)c3s2)cc1,0
9,COc1ccc(Nc2nccc(N3CCC(NC(=O)c4cccc(C#N)c4)C3)n2)cc1 (stereo not shown) [GSK1379730],11
10,CCOC(=O)N1CCC(n2cnc(-c3ccc(F)cc3)c2-c2ccnc(N)n2)CC1 [SB-219952],12
11,CCN1CCN(CCCC(=O)Nc2n[nH]c3nc(-c4ccc(O)cc4)c(Br)cc23)CC1 [SB-731579],0
12,CC(=O)c1c(-c2ccncc2)[nH]c(-c2ccncc2)c1C [GW493036],19
13,O=c1[nH]cc(-c2ccc(O)cc2)c2sc(-c3ccncc3)cc12 [GSK1033723],5
14,C[C@@H]1CCN(C(=O)N2CCCC2)C[C@@H]1N(C)c1ncnc2[nH]ccc12,0
15,CCn1c(-c2nonc2N)nc2cncc(Br)c21 [SB-738004],0
16,Cc1n[nH]c2cc(Nc3ccnc(Nc4cccc(CN5CCOCC5)c4)n3)ccc12 [GW682569],10
17,O=C(NOCC1CC1)c1cc(Br)c(F)c(F)c1Nc1ccc(I)cc1Cl,0
18,Cn1cc(-c2cccc3c(N)c(C(N)=O)nnc23)cn1,0
